Holding throughout (test): NCI-60 one-dose screen, 48 h (100 = growth as untreated, 0 = no growth, -100 = all killed)
Common to all, as to conditions: 10 µM unless noted

The test system of assay [1] is NCI-H23 lung.
Assay [2] deals with NCI-H226 lung.
Assay [3] relates to NCI-H322M lung.
The subject of assay [4] is HOP-62 NSCLC.
Assay [5] concerns NCI-H460 lung.
Assay [6] has as its system HOP-92 NSCLC.
For assay [7], the system named is NCI-H522 lung.
For assay [8], the system named is A549/ATCC NSCLC.
For assay [9], the system named is 786-0 renal.
In assay [10] the test system is COLO 205 colon.
The subject of assay [11] is DU-145 prostate.
Assay [12] relates to K-562 leukemia.
For assay [13], the system named is MALME-3M melanoma.
The test system of assay [14] is MDA-MB-231 breast.
The subject of assay [15] is RXF 393 renal.
Assay [16] has as its system SF-268 CNS.
Assay [17] relates to SF-295 CNS.
In assay [18] the test system is SF-539 CNS.
In assay [19] the test system is UACC-257 melanoma.
For assay [20], the system named is M14 melanoma.

The structures appear in SMILES notation. About 83,000 compounds went through this panel and 20% of them were active in at least one assay; those are over-represented in the sample as a whole.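 Cells were grown in 96-well plates and exposed to the test compound at a single concentration for 48 hours; results are reported as percent growth, with values below 10 considered active.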 Unmarked numbers belong to inactive results. The source made the active and inactive calls.

For `CC(C)(C)OC(=O)N1C=C/C(=C\Cn2cc(-c3ccccc3)nn2)CC1`, the growth is 65% in assay [1]; 72% in assay [2]; 80.9% in assay [3]; 89.3% in [4]; 84.7% in assay [5]; 62.9% in assay [6]. The growth is 74.6% in [7]; 83.8% in [8]; 79.6% in assay [9]; 109% in [10]; 88.2% in assay [11]; 41.4% in assay [12]. Also, the growth in assay [13] is 65.7%; in [14] it was 75.9%; in assay [15] it was 91.8%; in assay [16], 81%; in assay [17], 61%; in assay [18], 79.5%. In addition, the values for the growth in [19] and in assay [20] were 66% and 56.5%, respectively.
For the compound `C=C(C)[C@@H]1CC[C@]2(C(=O)OC)CC[C@]3(C)[C@H](CC[C@@H]4[C@@](C)(CCc5nn[nH]n5)[C@H](C(=C)C)CC[C@]43C)[C@@H]12`, the growth was -13.8% [100 µM] (active) in [1]; -19.9% [100 µM] (active) in assay [2]; 9.71% [100 µM] (active) in assay [3]; -72.7% [100 µM] (active) in assay [4]; -59.3% [100 µM] (active) in assay [5]; -39.8% [100 µM] (active) in assay [6]. For the same compound, the growth in assay [7] was -25.3% [100 µM] (active); in [8] it was 2.03% [100 µM] (active); in [9], -8.74% [100 µM] (active); in [10] it was -62.9% [100 µM] (active); in assay [11], 0.51% [100 µM] (active); in assay [12], 14.5% [100 µM]. Moreover, the growth in [13] is -52% [100 µM] (active); in assay [14], -76.9% [100 µM] (active); in assay [15], -78.3% [100 µM] (active); in assay [16], -23.1% [100 µM] (active); in assay [17], -35.2% [100 µM] (active); in [18] it was -65% [100 µM] (active). The growth is -5.16% [100 µM] (active) in [19] and -9.37% [100 µM] (active) in assay [20].
`O=C(OCc1ccc2c(Cl)cc(Cl)c(O)c2n1)N1CCN(C(=O)c2cc3cc(F)ccc3[nH]2)CC1`: the growth in assay [1] is 26.3%; in assay [2], 2.12% (active); in [3] it was 33.5%; in assay [4], 6.32% (active); in assay [5], 1.07% (active); in assay [6], 39.2%. Moreover, the growth in assay [7] was -19.1% (active); in assay [8], 13.6%; in assay [9] it was 79.2%; in [10] it was 85.7%; in assay [11] it was -10.4% (active); in [12] it was 13.3%. Also, the growth in [13] is 38.2%; in [14] it was 28.2%; in assay [15], 16.4%; in [16], 31.1%; in assay [17], 25.1%; in assay [18], -20.1% (active). Also, the values for the growth in assay [19] and in [20] were 25.1% and 7.85% (active), respectively.
On to `CCN1CCN(CC(=O)Nc2nc3ccc(NCc4ccc(Cl)cc4)cc3s2)CC1`, for which the growth was 69.2% in assay [1]; 60% in assay [2]; 79.4% in assay [3]; 77.6% in [4]; 54.7% in assay [5]; 31.6% in assay [6]. Further, the growth was 86.3% in assay [7]; 61.5% in assay [8]; 73% in assay [9]; 23.8% in assay [10]; 89.6% in assay [11]; 2.71% (active) in assay [12]. Also, the growth in assay [13] was 0.984% (active); in [14], 51.9%; in [15] it was 51.2%; in assay [16], 71%; in [17] it was 81.6%; in [18], 64.3%. Moreover, the growth in assay [19] is 7.11% (active); in [20], -76.6% (active).
As to `O=C(Nc1cccc(C2=NCCN2)c1)c1cccc(C(=O)Nc2cccc(C3=NCCN3)c2)c1`, the growth was 95.4% in assay [1]; 90.5% in [2]; 92.4% in assay [3]; 97.1% in assay [4]; 102% in [5]; 101% in assay [6]. For the same compound, the growth in assay [7] was 94.1%; in assay [8], 102%; in assay [9], 103%; in assay [10] it was 99.8%; in assay [11] it was 107%; in [12], 96.6%. Moreover, the growth is 97.1% in assay [13]; 101% in assay [14]; 102% in assay [15]; 96.4% in [16]; 99% in [17]; 95.7% in [18]. Also, the growth in [19] was 95.8%; in assay [20], 99%.
As to `Cc1ccc2c(c1)/C(=N\N=C/c1cn(C(C)C)c3ccccc13)C(=O)N2`, the growth in [1] is 61.7%; in [2] it was 56.1%; in assay [3] it was 61.1%; in [4], 49%; in assay [5] it was 40.5%; in [6] it was 71.8%. Besides, the growth in [7] is 14.4%; in [8] it was 60.8%; in assay [9], 93%; in assay [10], -29.8% (active); in [11], 72.2%; in assay [12], 22.1%. The growth in assay [13] is 16.2%; in [14], 50.5%; in assay [15], 22.5%; in assay [16], 66.4%; in [17], 68.2%; in assay [18], 58.6%. Moreover, the growth is 59.5% in [19] and 54% in [20].
Turning to `Cn1cc(-c2noc(C(=O)c3cn(C)c4ncccc34)n2)c2ccccc21`, the growth is 92.3% in [1]; 89.4% in assay [2]; 95.5% in assay [3]; 95% in [4]; 99.3% in assay [5]; 41.4% in assay [6]. The growth is 81.1% in [7]; 100% in assay [8]; 94.5% in [9]; 99.8% in [10]; 87.4% in assay [11]; 76.1% in assay [12]. For the same compound, the growth in [13] is 72.5%; in assay [14], 70.3%; in [15], 88.5%; in assay [16], 99.3%; in assay [17] it was 101%; in [18] it was 90.2%. The growth in [19] is 103%; in assay [20], 98.7%.

Values taken from PubChem BioAssay (NCI).
